Source: PubChem BioAssay

Target: Focal adhesion kinase 1 (Homo sapiens) (UniProt Q05397)
Assay: small-molecule microarray binders of FAK, primary screen, biochemical, 635/667 nm fluorescence, BSA, DTT (AID 1130);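 further: composite of spot emission at 667 nm and signal to noise over triplicate slides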
Details: PTK2 binding, 635 nm fluorescence, higher = more signal

Sequence of Focal adhesion kinase 1 (Homo sapiens) (Q05397 whole entry, looked up): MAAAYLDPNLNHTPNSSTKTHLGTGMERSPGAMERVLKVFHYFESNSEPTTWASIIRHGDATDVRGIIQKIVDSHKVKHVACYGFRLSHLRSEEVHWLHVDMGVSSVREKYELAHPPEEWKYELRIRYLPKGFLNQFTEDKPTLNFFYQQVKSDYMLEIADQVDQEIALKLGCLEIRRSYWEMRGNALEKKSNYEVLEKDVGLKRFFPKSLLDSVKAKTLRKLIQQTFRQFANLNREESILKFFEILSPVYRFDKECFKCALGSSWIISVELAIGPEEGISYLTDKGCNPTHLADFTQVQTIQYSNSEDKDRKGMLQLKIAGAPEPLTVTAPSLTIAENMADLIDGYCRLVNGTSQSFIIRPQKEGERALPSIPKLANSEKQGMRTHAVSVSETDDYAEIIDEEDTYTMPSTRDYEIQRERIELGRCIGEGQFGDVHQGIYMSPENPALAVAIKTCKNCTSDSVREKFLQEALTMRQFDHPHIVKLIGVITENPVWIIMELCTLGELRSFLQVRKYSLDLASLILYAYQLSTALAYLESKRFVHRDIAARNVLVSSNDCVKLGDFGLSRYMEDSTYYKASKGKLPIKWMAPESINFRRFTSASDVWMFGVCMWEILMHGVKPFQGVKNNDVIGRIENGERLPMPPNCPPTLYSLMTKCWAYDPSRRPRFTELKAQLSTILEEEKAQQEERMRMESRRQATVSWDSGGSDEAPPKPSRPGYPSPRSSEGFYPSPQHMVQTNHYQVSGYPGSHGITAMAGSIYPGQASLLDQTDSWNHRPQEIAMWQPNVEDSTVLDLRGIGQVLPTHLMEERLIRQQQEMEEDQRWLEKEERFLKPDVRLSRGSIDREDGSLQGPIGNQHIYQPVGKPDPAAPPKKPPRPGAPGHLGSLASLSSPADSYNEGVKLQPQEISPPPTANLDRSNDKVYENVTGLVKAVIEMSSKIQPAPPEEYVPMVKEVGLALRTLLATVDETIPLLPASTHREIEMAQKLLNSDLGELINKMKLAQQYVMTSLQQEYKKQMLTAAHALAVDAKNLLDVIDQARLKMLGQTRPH

Q: Which composite z-score does the source give for `CC(C)[Si](C#C[Si](C(C)C)(C(C)C)C(C)C)(O[C@H](C)c1cn(Cc2cccc(Cl)c2)nn1)C(C)C` here?
A: The composite z-score was 0.586.

Q: For `CC(C)(C)OC(=O)CC[C@]1(C(=O)N2CCCCC2)N=C(c2ccc(OCCCO)cc2)O[C@H]1c1ccccc1CN=[N+]=[N-]`, which composite z-score is on record?
A: The composite z-score was 0.72.

Q: Which composite z-score does the source give for `CCOC(=O)C[C@H]1[C@H](OC(=O)Cc2ccc3c(c2)OCO3)[C@@H](NC(=O)c2ccccc2)c2cc(OCCCO)ccc2N1C(=O)c1ccc2ccccc2n1` here?
A: Its composite z-score is -0.0584.

Q: For `CC(C)CCC[C@@H](C)[C@H]1CC[C@@]2(C)C3=C(CC[C@]12C)[C@@]1(C)CC[C@H](OC(=O)c2ccc(N)cc2)C(C)(C)C1CC3` (stereo not given in full), which composite z-score is on record?
A: The composite z-score was 0.108.

Q: Which composite z-score does the source give for `C=CCC(OC(C)=O)[C@@H]1[C@@H](N(Cc2cccc3ccccc23)C(=O)c2ccc(C)cc2)c2cc(OCCCO)ccc2N1C(=O)c1ccc2ccccc2c1` (stereo not given in full) here?
A: The composite z-score was 0.0096.

Q: `COC(=O)C(CC#Cc1ccc2c(c1)[C@]1(C(=O)N2)[C@H](c2ccccc2OCCO)N2[C@H](c3ccccc3)[C@H](c3ccccc3)OC(=O)[C@H]2[C@@H]1C(=O)Nc1nc2ccccc2s1)C(=O)OC` was tested. Which composite z-score did it give?
A: The composite z-score was 0.607.

Q: For `C=CCOC(=O)[C@@H]1[C@H]2C(=O)O[C@H](c3ccccc3)[C@H](c3ccccc3)N2[C@H](c2ccc(OCCOC(=O)[C@@H]3C[C@@H]4C(=O)N5CCC[C@H]5C(=O)N4[C@@H]3c3cccc(OCCO)c3)cc2)[C@@]12C(=O)Nc1ccc(I)cc12`, which composite z-score is on record?
A: The composite z-score was 0.468.

Q: `COc1ccc(C(=O)Nc2ccc(CN3C(=O)[C@]4(O[C@H](CCn5cc([C@H](O)c6ccccc6)nn5)[C@@H]([Si](C)(C)c5ccc(OC)cc5)[C@@H]4C)c4ccccc43)cc2)cc1` was tested. Which composite z-score did it give?
A: The composite z-score was -0.288.

Q: `CN(C)C(=O)[C@@]1(CCC(=O)OC(C)(C)C)N=C(c2ccc(OCCCO)cc2)O[C@H]1c1ccccc1N=[N+]=[N-]` was tested. Which composite z-score did it give?
A: Its composite z-score is 0.162.

Q: How did the composite z-score turn out when `COCCOC(=O)N1C(=O)[C@@]2(c3cc(C#CCCO)ccc31)[C@H](C(=O)NC[C@H](O)c1ccccc1)[C@H]1C(=O)O[C@H](c3ccccc3)[C@H](c3ccccc3)N1[C@@H]2c1ccccc1OCCO` was run?
A: The composite z-score was 1.07.

Q: With `COc1ccc([Si](C)(C)[C@H]2[C@H](CCO)O[C@@]3(C(=O)N(Cc4cccc(N5CCOC5=O)c4)c4ccccc43)[C@@H]2C)cc1` as the compound, how does the composite z-score read?
A: The composite z-score was 0.413.

Q: Which composite z-score does the source give for `CN(C)CCCC[C@@H]1NC(=O)[C@H]2C[C@@H](C(=O)NCCCCCCNC(=O)CS)[C@@H](c3ccc(O)cc3)N2C1=O` here?
A: The composite z-score was 1.05.

Q: With `CC(C)=CCCC(C)=CC(O)C1C=CC2C(=O)N(c3ccccc3)C(=O)C2N1Nc1ccc([N+](=O)[O-])cc1` (stereo not given) as the compound, how does the composite z-score read?
A: Its composite z-score is 0.954.

Q: Which composite z-score does the source give for `COC(=O)[C@@]1(Cc2ccc(OC)cc2)[C@H]2c3cc(C(=O)N(C)C)n(Cc4cc(F)c(F)c(F)c4)c3C[C@H]2CN1C(=O)c1ccccc1` here?
A: The composite z-score was 1.86.

Q: How did the composite z-score turn out when `COCCOC(=O)N1C(=O)[C@@]2(c3cc(C#CCC(C(=O)OC)C(=O)OC)ccc31)[C@H](C(=O)N1CCCCCCC1)[C@H]1C(=O)O[C@H](c3ccccc3)[C@H](c3ccccc3)N1[C@@H]2c1ccc(O)cc1` was run?
A: Its composite z-score is 0.598.

Q: `[N-]=[N+]=Nc1ccccc1[C@H]1OC(c2ccc(OCCCO)cc2)=N[C@@]1(Cc1ccccc1)C(=O)NCc1ccccc1` was tested. Which composite z-score did it give?
A: The composite z-score was 0.425.

Q: With `COC(=O)C(CC#Cc1ccc2c(c1)[C@]1(C(=O)N2)[C@H](c2ccc(O)cc2)N2[C@H](c3ccccc3)[C@H](c3ccccc3)OC(=O)[C@H]2[C@@H]1C(N)=O)C(=O)OC` as the compound, how does the composite z-score read?
A: Its composite z-score is -0.627.

Q: `C=CCNC(=O)[C@H]1[C@@H]2C(=O)O[C@@H](c3ccccc3)[C@@H](c3ccccc3)N2[C@@H](c2ccc(OCCO)cc2)[C@]12C(=O)N(C(=O)OCCOC)c1ccc(C#CC3=CCCCC3)cc12` was tested. Which composite z-score did it give?
A: The composite z-score was 0.485.

Q: `COC(=O)[C@@]1(Cc2ccccc2)[C@H]2c3cc(C(=O)N(C)C)n(Cc4ccccn4)c3C[C@H]2CN1C(=O)c1ccccc1` was tested. Which composite z-score did it give?
A: The composite z-score was 1.56.

Q: With `O=C(Nc1cc(Br)ccc1C(=O)NCc1cccc(O)c1)c1ccccc1` as the compound, how does the composite z-score read?
A: The composite z-score was 0.243.

Q: `NCCCCCCNC(=O)[C@H]1C[C@H]2C(=O)N3CCC[C@H]3C(=O)N2[C@H]1c1ccc(O)cc1` was tested. Which composite z-score did it give?
A: The composite z-score was 1.1.

Q: Which composite z-score does the source give for `C#CCNS(=O)(=O)N(C)C` here?
A: The composite z-score was 0.17.

Q: `CCCC=C(CCC)[C@@H](NS(=O)(=O)CC)c1ccccc1` was tested. Which composite z-score did it give?
A: Its composite z-score is 0.655.

Q: How did the composite z-score turn out when `CN(C)CCCCCCNC(=O)[C@@H]1C[C@@H]2C(=O)NCC(=O)N2[C@@H]1c1ccc(O)cc1` was run?
A: The composite z-score was 1.28.

Q: `NC(=O)NCC#Cc1ccc2c(c1)[C@]1(C(=O)N2)[C@H](c2ccc(O)cc2)N2[C@H](c3ccccc3)[C@H](c3ccccc3)OC(=O)[C@H]2[C@@H]1C(N)=O` was tested. Which composite z-score did it give?
A: The composite z-score was -0.549.
